Reference: PubChem BioAssay (EPA / NIEHS)
Calls of active or inactive are those of the source. The calls were made as follows: active = hit-call score of the fitted dose curve at least 0.9, where 1 is the maximum; inactive = score below 0.9.

Test: ATG_NRF2_ARE_CIS: Attagene CIS-FACTORIAL HepG2 Assay for human Nuclear Factor Erythroid 2 Related Factor 2 (NFR2) response to Antioxidant Response Elements (ARE) (AID 2282992);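 as to AC50: reporter mRNA level measured by RT-PCR and capillary electrophoresis fluorescence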
Details: HepG2 Attagene ARE/NRF2 reporter, transcription factor activity; actives raise or lower the signal
Summary of the method: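 Endogenous transcription factor activity in human liver HepG2 cells is tracked via a cis-element-driven reporter within a multiplexed set. mRNA induction is read by RT-PCR and capillary electrophoresis after 24 h, with DMSO as baseline.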

outcome, inactive:
O=C(c1ccccc1)C(O)c1ccccc1 (stereo not drawn)
Cc1ncc([N+](=O)[O-])n1CCO
C=C(C)C(=O)OCCOCCOCCOC(=O)C(=C)C
C/C=C(\C)C(=O)OCCc1ccccc1
O=CCc1ccccc1
Nc1ccc2c(O)cc(S(=O)(=O)O)cc2c1
COC(CC(C)CCCC(C)(C)O)OC (stereo not drawn)
CCC1CCCCC1
CN(C)c1ccncc1
CCCCCCOC(=O)C(C)C
O=C(O)CCCCCCCCCCCC(=O)O
CCCC(O)C(O)CO (stereo not drawn)
CCCCCCOCCOCCO
CCc1ccc(O)c(OC)c1
CCOc1ccc(N=Nc2ccc(C=Cc3ccc(N=Nc4ccc(OCC)cc4)cc3S(=O)(=O)O)c(S(=O)(=O)O)c2)cc1
COC(=O)c1ccc(C)cc1C1=NC(C)(C(C)C)C(=O)N1 (stereo not drawn) (tested in a mixture with another compound)
CC(=O)c1ccccn1
CCCCSCCCC
CCN(CCN)c1cccc(C)c1
OCC(O)c1ccccc1 (stereo not drawn)
O=C1NC2NC(=O)NC2N1 (stereo not drawn)
COc1cccc(OC)c1O
CC(C)(CO)[C@@H](O)C(=O)NCCC(=O)O
CCOc1ccc(NC(=O)CC(C)=O)cc1

AC50, active:
CCCC(=O)C(CC)Sc1ccoc1C (stereo not drawn) 27.7 µM
CC(C)NCC(O)COc1ccc(CC(N)=O)cc1 (stereo not drawn) 61.5 µM
C=C(C)C(=O)OCCOC1CC2CC1C1C=CCC21 (stereo not drawn) 177 µM
O=C1OC(=O)c2c(Br)c(Br)c(Br)c(Br)c21 100 µM
CC1(C)CCC[C@]2(C)[C@H]3CCO[C@]3(C)CC[C@@H]12 155 µM
CC(C)(N=C=O)c1cccc(C(C)(C)N=C=O)c1 13 µM

Test: ATG_Oct_MLP_CIS: Attagene CIS-FACTORIAL HepG2 Assay for human Octamer-Binding Transcription Factor (Oct) (AID 2282993)
Details: HepG2 Attagene cis-factorial Oct reporter, mRNA; actives raise or lower the signal
Summary of the method: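 HepG2 cells transiently transfected with cis-promoter-driven multiplexed reporter transcription units, dosed for 24 h. Reporter mRNA quantified by RT-PCR, fluorescent labelling, HpaI digestion and capillary electrophoresis; bidirectional fits versus DMSO baseline.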

outcome, inactive:
O=C(c1ccccc1)C(O)c1ccccc1 (stereo not drawn)
Cc1ncc([N+](=O)[O-])n1CCO
C=C(C)C(=O)OCCOCCOCCOC(=O)C(=C)C
C/C=C(\C)C(=O)OCCc1ccccc1
O=CCc1ccccc1
CCCC(=O)C(CC)Sc1ccoc1C (stereo not drawn)
Nc1ccc2c(O)cc(S(=O)(=O)O)cc2c1
COC(CC(C)CCCC(C)(C)O)OC (stereo not drawn)
CCC1CCCCC1
CN(C)c1ccncc1
CCCCCCCCCC(C)C=O (stereo not drawn)
CC(C)NCC(O)COc1ccc(CC(N)=O)cc1 (stereo not drawn)
CCCCCCOC(=O)C(C)C
O=C(O)CCCCCCCCCCCC(=O)O
CCCC(O)C(O)CO (stereo not drawn)
CCCCCCOCCOCCO
CCc1ccc(O)c(OC)c1
CC(C)c1ccccc1O
C=C(C)C(=O)OCCOC1CC2CC1C1C=CCC21 (stereo not drawn)
O=C1OC(=O)c2c(Br)c(Br)c(Br)c(Br)c21
CCOc1ccc(N=Nc2ccc(C=Cc3ccc(N=Nc4ccc(OCC)cc4)cc3S(=O)(=O)O)c(S(=O)(=O)O)c2)cc1
COC(=O)c1ccc(C)cc1C1=NC(C)(C(C)C)C(=O)N1 (stereo not drawn) (tested in a mixture with another compound)
CC(=O)c1ccccn1
CC1(C)CCC[C@]2(C)[C@H]3CCO[C@]3(C)CC[C@@H]12
CCCCSCCCC
CCN(CCN)c1cccc(C)c1
CCCC(C)=O
OCC(O)c1ccccc1 (stereo not drawn)
Cc1occc(=O)c1OC(=O)C(C)C
CCOc1ccccc1O
CC(C)(N=C=O)c1cccc(C(C)(C)N=C=O)c1
CCCCCCCCCCCC(=O)OCC(O)CO (stereo not drawn)
COc1cccc(OC)c1O
CC(C)(CO)[C@@H](O)C(=O)NCCC(=O)O
CCC(C)c1cc([N+](=O)[O-])cc([N+](=O)[O-])c1OC(=O)OC(C)C (stereo not drawn)
CCOc1ccc(NC(=O)CC(C)=O)cc1

AC50, active:
C=CC(=O)OCCC#N 44.1 µM
O=C1NC2NC(=O)NC2N1 (stereo not drawn) 0.167 µM
